We go through seven compounds from PubChem BioAssay (NCATS).

Each structure is given as a SMILES string. Where “and” joins values, the source holds several entries; their conditions need not be identical. Identical values can stand only once. A number with no mark means an inactive call. Inconclusive results are not listed. Calls of active or inactive are those of the source. Unless noted, the call rests on the fitted dose curve; in most records, active means well fitted curve in the direction sought with a large enough effect; inconclusive means small, poorly fitted or top-dose-only effect, or another doubt; inactive means no such curve, though single readings can be large; an effect the other way counts as inactive or inconclusive.

Assay [1] is described as follows: Cell Viability - HUV-EC-C (AID 542). Further: nearly all actives have a fitted effect of over 35% in size. Further: potency means the concentration at half of the fitted maximal effect. Put shortly:
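HUV-EC-C normal human vascular endothelial cells, 1000 cells/well, pre-incubated 5 hr at 37 °C, then exposed to compounds for 40 hr at 37 °C in complete medium. Viability measured as intracellular ATP by CellTiter-Glo luminescence; AC50 from Hill fits.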

Assay [2] in a line: Cellular Toxicity (caspase-3) SHSY5Y (AID 657). Put shortly: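 SH-SY5Y human neuroblastoma cells, 1500/well, exposed to compound for 16 hours at 37 °C in complete medium. Caspase-3/7 activity read by Caspase-Glo luminescence after 1 hr at room temperature, normalized to DMSO and 10 uM staurosporine; AC50 from Hill fit.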
Assay [3] in a line: Cell Viability - LYMP2-001 (AID 921). Further: nearly all actives have a fitted effect of over 70% in size. Further: potency means the concentration at half of the fitted maximal effect. The method, boiled down:
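Human lymphoblastoid LYMP2-001 cells, 2500 per well, in complete medium, treated 24 h at 37 C. Viability from cellular ATP by CellTiter-Glo luminescence; AC50 from Hill-equation fits of qHTS concentration-response.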

A short description of assay [4]: Cell Viability - LYMP1-002 - Assay at 16 hr (AID 948). Further: potency means the concentration at half of the fitted maximal effect. Put shortly: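 LYMP1-002 human lymphoblastoid cells, 2500/well, were treated with compounds for 16 hr at 37 C in complete medium. Viability was read as intracellular ATP by CellTiter-Glo luminescence, and AC50 was derived from a Hill fit to concentration-response data.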
The nature of assay [5]: MultiTox-Fluor Cytotoxicity Assay - LYMP1-003 - Dead Cells (AID 961). Further: nearly all actives have a fitted effect of over 70% in size. Further: potency means the concentration at half of the fitted maximal effect. The method, boiled down: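 LYMP1-003 lymphoblastoid, 2500 cells/well, 5 hr settle then 16 hr cpd at 37 C; MultiTox-Fluor reagent 60 min RT; Ex/Em 485/520 dead-cell signal; norm. DMSO = 0%, 15 uM tetraoctylammonium bromide = 100%; Hill AC50.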
Assay [6] can be described thus: Cell Viability - LYMP1-003 - Assay at 40 hr (AID 964). Further: nearly all actives have a fitted effect of over 60% in size. Further: potency means the concentration at half of the fitted maximal effect. Put shortly: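 Human lymphoblastoid LYMP1-003 cells, 2500/well in complete medium, rested 5 hr at 37 C, then exposed to compounds for 40 hr at 37 C. Viability read as intracellular ATP by CellTiter-Glo luminescence; AC50 from Hill fits of concentration-response data.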
Assay [7] is described as follows: Cell Viability - LYMP2-005 (AID 967). Further: potency means the concentration at half of the fitted maximal effect. Put shortly:
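Human lymphoblastoid LYMP2-005 cells, 2,500 per well in complete medium, rested 5 h at 37C then compound-treated 24 h at 37C. Intracellular ATP read by CellTiter-Glo luminescence after 30 min at room temperature; AC50 from Hill-equation fits of concentration-response data.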

The nature of assay [8]: Cell Viability - LYMP2-009 (AID 968). Further: nearly all actives have a fitted effect of over 55% in size. Further: potency means the concentration at half of the fitted maximal effect.
Assay [9] can be described thus: Cell Viability - LYMP2-011 (AID 969). Further: nearly all actives have a fitted effect of over 60% in size. Further: potency means the concentration at half of the fitted maximal effect. Put shortly: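 Human lymphoblastoid cells (2500/well) were plated in complete medium, preincubated 5 hr at 37 C, then exposed to compounds for 24 hr at 37 C. Intracellular ATP was read by CellTiter-Glo luminescence, and AC50 came from Hill-equation concentration-response fits.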
Assay [10] is described as follows: Cell Viability - LYMP2-017 (AID 972). Further: nearly all actives have a fitted effect of over 55% in size. Further: potency means the concentration at half of the fitted maximal effect. Put shortly: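 Human lymphoblastoid cells (2500/well) were seeded in complete medium, held 5 hr at 37 C, then exposed to compounds for 24 hr at 37 C. Intracellular ATP was read by CellTiter-Glo luminescence after 30 min at room temperature, with AC50 values from Hill-equation fits.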
A short description of assay [11]: Cell Viability - LYMP2-021 (AID 974).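 Further: compound exposure lasts 24 hours at 37 °C; nearly all actives have a fitted effect of over 55% in size.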 Further: potency means the concentration at half of the fitted maximal effect. The method, boiled down: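 Human lymphoblastoid cells (2500/well) were preincubated 5 hr at 37 C, then exposed to compounds for 24 hr at 37 C in complete medium. Intracellular ATP was read by CellTiter-Glo luminescence; AC50 came from Hill-equation fits of concentration-response data.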
A short description of assay [12]: Cell Viability - LYMP2-023 (AID 975). Further: nearly all actives have a fitted effect of over 55% in size. Further: potency means the concentration at half of the fitted maximal effect. The method, boiled down:
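Human lymphoblastoid cells (2500/well) were preincubated 5 hr at 37 C, then exposed to compounds for 24 hr at 37 C in complete medium. Cellular ATP was read by CellTiter-Glo luminescence, and AC50 came from Hill-equation fits.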

Assay [13] can be described thus: Cell Viability - LYMP2-025 (AID 976). Further: potency means the concentration at half of the fitted maximal effect. Put shortly:
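Human lymphoblastoid LYMP2-025 cells (2500/well) were pre-incubated 5 hr at 37 C, then treated with compounds for 24 hr at 37 C in complete medium. Viability was read as intracellular ATP by CellTiter-Glo luminescence; AC50 from Hill fits.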

Assay [14] can be described thus: Cell Viability - LYMP2-007 (AID 979).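 Further: cells exposed to compound for 24 h before reading; nearly all actives have a fitted effect of over 60% in size.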 Further: potency means the concentration at half of the fitted maximal effect. Put shortly:
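Human lymphoblastoid cells (2500/well) were plated in complete medium, incubated 5 hr at 37 C, then exposed to compounds for 24 hr at 37 C. Intracellular ATP was read by CellTiter-Glo luminescence after 30 min at room temperature; AC50 from Hill fits.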

Assay [15] in a line: Cell Viability - LYMP2-012 (AID 982). Further: potency means the concentration at half of the fitted maximal effect.
Assay [16] can be described thus: Cell Viability - LYMP1-002 - Assay at 24 hr (AID 993). Further: potency means the concentration at half of the fitted maximal effect. The method, boiled down: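 Human lymphoblastoid LYMP1-002 cells, 2500/well in complete medium, were treated with compounds for 24 h at 37 C; intracellular ATP was read by CellTiter-Glo luminescence. AC50 values came from Hill-equation fits of qHTS concentration-response data.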
A short description of assay [17]: Cell Viability - LYMP1-002 - Assay at 40 hr (AID 994). Further: nearly all actives have a fitted effect of over 60% in size. Further: potency means the concentration at half of the fitted maximal effect. Put shortly: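 Human lymphoblastoid cells, 2500/well in complete medium, were preincubated 5 hr at 37 C, then exposed to compounds for 40 hr at 37 C. Intracellular ATP was read by CellTiter-Glo luminescence after 30 min at room temperature; AC50 from Hill-equation fits.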
Assay [18] in a line: qHTS assay for small molecule disruptors of the mitochondrial membrane potential - 5 hr assay (AID 651755; calls by dose curve; further: nearly all actives have a fitted effect of over 40% in size; further: potency means the concentration at half of the fitted maximal effect). The method, boiled down:
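HepG2 cells, attached overnight at 37C, were exposed to compound or DMSO for 5 hr at 37C, 5% CO2. Mito-MPS dye was then added for 30 min, and fluorescence read at 490/535 nm (monomers) and 540/590 nm (aggregates).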
(In general: qHTS replaces the single test concentration by a dilution series.)

Assay [19] in a line: qHTS assay for small molecule agonists of the antioxidant response element (ARE) signaling pathway measured by Nrf2-dependant transcriptional activity (AID 720636; active means well fitted curve in the direction sought with a large enough effect in the repeat runs; an effect the other way counts as inactive or inconclusive; further: potency means the concentration at half of the fitted maximal effect;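 on activation: HepG2 cells with an ARE-driven luciferase reporter; % of control where 0% means no effect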). Put shortly: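 First, ARE-luc HepG2 cells attached for 6 hr at 37 C in 1% dialyzed FBS medium. Next, compound or DMSO was added and incubated 16 hr. Finally, ONE-Glo reagent was added and luminescence measured after 30 min.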

A short description of assay [20]: qHTS assay for environmental chemicals that activate the Aryl hydrocarbon Receptor (AhR) signaling pathway (AID 651777). Further: % of control where 0% means no effect; nearly all actives have a fitted effect of over 15% in size. As to conditions: 1A2-DRE human hepatoma cells, luciferase, 24 h; activation: stronger effect = higher value. The method, boiled down:
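AhR activation is scored as a rise in luciferase from a stable DRE–CYP1A2 promoter construct in human hepatoma cells. Treatment lasts 24 hr at 37 C; detection uses One-Glo after 30 min at room temperature.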

`O=[N+]([O-])c1cc(C(F)(F)F)cc([N+](=O)[O-])c1Cl`: the Potency result in [1], in [2], in assay [4], in assay [5], in assay [6] and in assay [7] was “inactive” in each case. The Potency entry in assay [16], in [17], in assay [18] and in [19] was “inactive” throughout. Moreover, the Potency in assay [3] is 25.1 µM (active); in assay [8] it was 31.6 µM (active); in assay [9], 39.8 µM (active); in assay [10] it was 31.6 µM (active); in assay [11], 31.6 µM (active); in assay [12], 39.8 µM (active). The Potency in assay [13] is 50.1 µM (active); in [14], 39.8 µM (active); in assay [15] it was 31.6 µM (active).
As to `c1ccc2cc3c(cc2c1)-c1cccc2cccc-3c12`, the Potency entry in assay [1], in [2], in assay [3], in assay [4], in [5] and in [6] was “inactive” each time. Besides, the Potency entry in assay [7], in assay [8], in assay [9], in assay [10], in assay [11] and in assay [12] was “inactive” each time. For the same compound, the Potency result in assay [13], in assay [14], in [15], in [16] and in assay [17] was “inactive” throughout. Also, the Potency in assay [18] is 6.68 µM (active); in assay [19], 9.44 µM (active) and 8.63 µM (active).
As to `COP(=O)(OC)O/C(=C\Cl)c1cc(Cl)c(Cl)cc1Cl`, the Potency result in assay [3], in [4], in [5], in assay [6], in [8] and in assay [9] was “inactive” throughout. Moreover, the Potency result in assay [12], in assay [13], in assay [16] and in assay [17] was “inactive” in each case. In addition, in [15], the Potency was 50.1 µM (active). Also, the activation in [20] is 0.406%.
Take `C[C@@H]1CC[C@@]2(OC1)O[C@H]1[C@@H](O)[C@H]3[C@@H]4CC[C@H]5C[C@@H](O[C@@H]6O[C@H](CO)[C@H](O[C@@H]7O[C@H](CO)[C@@H](O)[C@H](O[C@@H]8OC[C@@H](O)[C@H](O)[C@H]8O)[C@H]7O[C@@H]7O[C@H](CO)[C@@H](O)[C@H](O[C@@H]8O[C@H](CO)[C@@H](O)[C@H](O)[C@H]8O)[C@H]7O)[C@H](O)[C@H]6O)[C@H](O)C[C@]5(C)[C@H]4CC[C@]3(C)[C@H]1[C@@H]2C`: the Potency was 25.1 µM (active) in [1]; 10 µM (active) in assay [3]; 10 µM (active) in assay [4]; 10 µM (active) in [5]; 7.94 µM (active) in [6]; 15.8 µM (active) in assay [7]. For the same compound, the Potency in assay [8] was 12.6 µM (active); in assay [9], 20 µM (active); in assay [10], 25.1 µM (active); in [11], 15.8 µM (active); in assay [12] it was 25.1 µM (active); in [13], 25.1 µM (active). Besides, the Potency in assay [14] was 25.1 µM (active); in [15] it was 15.8 µM (active); in assay [16] it was 7.94 µM (active); in [17], 7.94 µM (active); in [18], 26.6 µM (active). In addition, the Potency result in [2] and in [19] was “inactive” each time.
`Oc1c(Br)c(Br)c(Br)c(Br)c1Br`: the Potency result in assay [1], in [2], in assay [3], in assay [4], in assay [5] and in assay [6] was “inactive” in each case. For the same compound, the Potency entry in [7], in assay [8], in assay [9], in assay [10], in assay [11] and in assay [12] was “inactive” in each case. Moreover, the Potency result in [13], in assay [15], in [16], in assay [17] and in assay [19] was “inactive” in each case. The Potency in [18] is 33.5 µM (active). In addition, in assay [20], the activation was 0.143%.
Take `Cc1ccc(O)cc1C`: the activation in assay [20] is 0.215%. Also, in assay [19], the Potency result was “inactive”.
Regarding `OC(c1ccc(Cl)cc1)(c1ccc(Cl)cc1)C(Cl)(Cl)Cl`, the Potency result in assay [1], in [2], in assay [3], in [4], in assay [5] and in [6] was “inactive” in each case. In addition, the Potency result in assay [7], in assay [8], in assay [9], in assay [10], in assay [11] and in assay [12] was “inactive” in each case. Also, the Potency result in assay [13], in assay [14], in assay [15], in assay [16], in assay [17] and in assay [18] was “inactive” in each case. The Potency result in [19] is “inactive”.
